Pol iota inh = blocks human DNA polymerase iota activity; Q9UNA4; Pol iota fluorescent replication assay, 10 min; Potency, µM (doses to about 115 µM), inactives show at the top dose activity, negative = inhibition, most hits filed as inhibitors; 390,000 compounds, 1% hits; AID 588590; also: potency is read from the fitted curve at half-maximal effect
Target sequence (Q9UNA4 whole entry, looked up): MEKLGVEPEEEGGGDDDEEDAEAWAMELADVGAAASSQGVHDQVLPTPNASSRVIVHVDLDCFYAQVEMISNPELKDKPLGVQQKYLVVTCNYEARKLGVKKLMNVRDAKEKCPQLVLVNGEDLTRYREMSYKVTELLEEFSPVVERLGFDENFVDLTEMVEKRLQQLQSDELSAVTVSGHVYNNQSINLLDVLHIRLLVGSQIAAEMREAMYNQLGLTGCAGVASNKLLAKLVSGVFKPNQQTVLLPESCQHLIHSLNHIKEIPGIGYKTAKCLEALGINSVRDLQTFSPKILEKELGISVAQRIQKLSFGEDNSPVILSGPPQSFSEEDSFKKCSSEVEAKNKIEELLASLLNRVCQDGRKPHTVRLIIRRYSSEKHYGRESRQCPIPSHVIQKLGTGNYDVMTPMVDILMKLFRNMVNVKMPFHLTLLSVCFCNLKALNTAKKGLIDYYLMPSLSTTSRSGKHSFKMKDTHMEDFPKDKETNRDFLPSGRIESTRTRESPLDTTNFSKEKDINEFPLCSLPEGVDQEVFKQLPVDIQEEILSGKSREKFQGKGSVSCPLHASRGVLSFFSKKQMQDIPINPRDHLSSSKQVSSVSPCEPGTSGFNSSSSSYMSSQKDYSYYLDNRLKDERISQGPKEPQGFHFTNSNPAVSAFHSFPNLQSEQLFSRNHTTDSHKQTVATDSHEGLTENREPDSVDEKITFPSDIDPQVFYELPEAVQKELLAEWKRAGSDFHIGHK
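Fluorescent replication assay read twice, at 0 min and 10 min after adding 50 nM (final) substrate. Enzyme (10 nM) and compounds were first incubated 15 min at room temperature; enzyme-free buffer wells were negative controls.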
Pol beta inh = DNA polymerase beta (human) inhibition | P06746 | Pol beta primer extension/strand displacement, fluorescence kinetic | Potency, µM (titrated, usually from 114 µM), for inactives: at the highest dose activity change, negative = inhibition, most hits filed as inhibitors | 340,000 compounds, 1.3% hits | AID 485314; also: potency is read from the fitted curve at half-maximal effect; % is scaled to controls: 0 for no effect and ±100 for the full control effect
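Kinetic readout of DNA synthesis with strand displacement by Pol beta. Compound and 10 nM enzyme sit 15 min at room temperature; 50 nM substrate starts the reaction, read immediately and at 10 min.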
Pol kappa inh-1 = inhibitors of human DNA polymerase kappa; 400,000 compounds, 0.53% hits; Q9UBT6; AID 588579; purified Pol kappa, fluorescent DNA synthesis assay, 10 min; Potency, µM (top dose mostly 107 µM), for the others: at the highest dose activity, negative = inhibition, usual class: inhibitors; also: potency is read from the fitted curve at half-maximal effect; % is scaled to controls: 0 for no effect and ±100 for the full control effect
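10 nM Pol kappa was preincubated with compounds for 15 min at room temperature. Reaction started with 50 nM (final) substrate. Fluorescence read kinetically at 0 and 10 min.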
ALOX12 inh = blocks human arachidonate 12S-lipoxygenase; P18054; purified 12hLO, xylenol orange hydroperoxide absorbance; Potency, µM (doses to about 108 µM), for the others: top-dose activity change, negative = inhibition, most hits filed as inhibitors; 580,000 compounds, 1.1% hits; also: potency is read from the fitted curve at half-maximal effect; % is scaled to controls: 0 for no effect and ±100 for the full control effect
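Purified human 12hLO at 150 nM in 25 mM Hepes, 0.01% Triton X-100, pH 7.0, preincubated 15 min at room temperature with compound. Reaction started with 40 uM arachidonic acid, 30 min at room temperature. Hydroperoxide measured by Fe-xylenol orange, 573/405 nm absorbance ratio.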
Pol eta inh-1 = inhibitors of human DNA polymerase eta | recombinant Pol eta, fluorescent DNA replication assay | AID 588591 | Potency, µM (doses to about 114 µM), without a hit: at the top dose activity change, negative = inhibition, most hits filed as inhibitors | 390,000 compounds, 1.2% hits | Q9Y253; also: potency is read from the fitted curve at half-maximal effect; % is scaled to controls: 0 for no effect and ±100 for the full control effect
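Pol eta (10 nM) was preincubated with compounds for 15 min at room temperature, after which fluorescent replication substrate (50 nM final) was added to start the reaction. Fluorescence was read kinetically at 0 and 10 min.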
PI5P4K alpha inh = PI5P4K alpha (human) kinase inhibition; max response, %; 330,000 compounds, 1.2% hits; AID 652105; P48426; PI5P4Kalpha enzyme, ADP-Glo luminescence, 60 min; active compounds read low; active = max response of -50% or lower; inconclusive = between -30% and -50%; inactive = -30% or higher; also: value at the top dose of about 77 µM; % is scaled to controls: 0 for no effect and ±100 for the full control effect
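Compounds were pin-transferred onto PI5P4Kalpha and substrate in HEPES pH 7.4 buffer with EGTA, CHAPS and 5% DMSO. ATP (5 microM final) started the reaction, which ran 60 minutes at room temperature before ADP-Glo detection.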
GALK inh confirm = galactokinase (human) inhibition, confirmation; shares compounds with Pol eta inh-1; Potency, µM (top dose mostly 115 µM), without a hit: top-dose activity, negative = inhibition, usual class: inhibitors; purified GALK, Kinase-Glo ATP depletion luminescence; 150 compounds, 70% hits
GALK redox cs = generates H2O2 by redox cycling, flagging GALK artifacts. Phenol red-HRP H2O2 redox cycling, absorbance 600 nm. 150 compounds, 40% hits. shares compounds with Pol eta inh-1. Potency, µM (titrated, usually from 115 µM), for inactives: at the highest dose activity change, negative = H2O2 signal, actives largely listed as inhibitors
HEK293 viability = reduces HEK-293 cell viability in GALK counter-screen; Potency, µM (top dose mostly 46.1 µM), for the others: top-dose activity change, negative = cytotoxicity, hits mostly inhibitors; 170 compounds, 10% hits; shares compounds with Pol eta inh-1; HEK-293 viability, ATP luminescence (CellTiter-Glo), 24/48 h; also: potency is read from the fitted curve at half-maximal effect; % is scaled to controls: 0 for no effect and ±100 for the full control effect
Pol kappa inh-2 = Pol kappa (human) inhibition, cherry-pick confirmation. purified Pol-kappa, fluorescent strand-displacement substrate. AID 720501. shares compounds with Pol eta inh-1. 920 compounds, 76% hits. Potency, µM, most hits filed as inhibitors; also: potency is read from the fitted curve at half-maximal effect
Pol eta inh-2 = Pol eta (human) inhibition, cherry-pick confirmation | Pol eta primer extension, TAMRA/BHQ fluorescence, 10 min | 2,600 compounds, 64% hits | shares compounds with Pol eta inh-1 | Potency, µM, actives largely listed as inhibitors; also: potency is read from the fitted curve at half-maximal effect
* hit, by the source's call; ? = inconclusive; nt = no result given; [ ] = remark or other dose. Only some compounds are listed: those with a hit (about 2.9% of all), similar ones and a draw of the others. Unless noted, calls follow the shape of the dose curve; as a rule, active = well fitted curve in the direction sought with a large enough effect; inconclusive = small, poorly fitted or top-dose-only effect, or another doubt; inactive = no such curve, though single readings can be large; an effect the other way counts as inactive or inconclusive.

SMILES	Pol iota inh	Pol beta inh	Pol kappa inh-1	ALOX12 inh	Pol eta inh-1	PI5P4K alpha inh	Pol eta inh-2	others
O=C1/C(=C\c2ccccn2)SC(=S)N1c1ccc(S(=O)(=O)Nc2nccs2)cc1	?	?	?	145%	18µM*	-71*	85*
COc1ccc(NC(=O)/C(C#N)=C/c2ccc(-c3ccc(Cl)c(C(=O)O)c3)o2)cc1	?	0%	-26%	0%	22µM*	-24	nt	Pol kappa inh-2=?
COc1ccc(CCNC(=O)/C=C/c2ccco2)cc1	?	?	-28%	0%	-11%	-17	nt
COc1ccc(N2CC(C(=O)Nc3nnc(SCCC4OCCO4)s3)CC2=O)cc1 (centres undefined)	-14%	14µM*	-29%	-16%	35µM*	?	?
O=C(Nc1cccc(F)c1)Nc1cccc(-c2ccc(N3CCCCC3)nn2)c1	nt	nt	nt	7%	nt	nt	nt
COCCOc1ncccc1-c1noc([C@@H]2CCCN2Cc2ccc(OC)cc2)n1	nt	nt	nt	55%[176 µM]	nt	nt	nt
Cc1nnc(SCC2=C(C(=O)O)N3C(=O)C(NC(=O)C(C)n4nc(C(F)(F)F)cc4C)C3SC2)s1 (centres undefined)	-19%	18µM*	-33%	2%	22µM*	1	27*
COc1ccc2[nH]c(O)c(N=NC(=O)c3ccc(NS(=O)(=O)c4cccs4)cc3)c2c1	40µM*	nt	79µM*	162%	3.5µM*	-88*	38*	Pol kappa inh-2=17*
CC(Cc1c[nH]c2ccccc12)C(=O)NCc1ccco1 (centres undefined)	?	32µM*	?	1%	20µM*	0	30*	Pol kappa inh-2=42*
CC1C(=O)N2CCCc3cc(S(=O)(=O)N(C)Cc4ccccc4)cc1c32 (centres undefined)	-7%	3%	-7%	-11%	-11%	-2	nt
Cc1cc2nc(-c3ccc(SCc4ccc(C(=O)O)cc4)nc3)[nH]c2cc1C	?	22µM*	-18%	-9%	28µM*	-64*	38*
O=C(N/N=C/c1coc2ccccc2c1=O)c1cc(Br)c(O)c(Br)c1	-7%	-13%	-12%	0%	?	-70*	?
COc1ccc(CN(C)c2nn3c(=O)cc(C)nc3s2)cc1	nt	nt	nt	-16%	nt	nt	nt
O=[N+]([O-])c1ccc(C=NNc2ccccc2)cc1	65%	nt	-18%	?	-11%	9	nt
CCCCOCCCNC(=O)c1cc(-c2ccncc2)nc2ccccc12	nt	nt	nt	13%	nt	nt	nt
CC(C)c1cccc(-c2ccc3c(c2)S(=O)(=O)c2cccc(C(=O)O)c2C3=O)c1	1%	nt	-7%	-11%	-2%	11	nt
CCn1cc(CN(C)C(=O)c2cc3cc(Br)ccc3oc2=O)c(C)n1	nt	nt	nt	21%	nt	nt	nt
CCOC(=O)c1c2c3c(cccc3[nH]c1=O)C(=O)c1ccccc1-2	41%	0%	0%	?	?	0	nt
COC(=O)c1sc(-c2ccc(C(C)(C)C)cc2)cc1NC(=O)c1ccccc1C(=O)O	-19%	?	2%	0%	89µM*	?	nt	Pol kappa inh-2=?
COc1cccc(C(=O)OCC(=O)NC23CC4CC(CC(C4)C2)C3)c1	57%	nt	-5%	-3%	-23%	7	nt
Cc1cccc(NC(=O)Nc2c[nH]c(=O)[nH]c2=O)c1C	nt	nt	nt	-9%	nt	nt	nt
O=S(=O)(/C(=C/c1cccs1)c1nc2ccccc2[nH]1)c1ccccc1	nt	nt	nt	-14%	nt	nt	nt
CC(C(=O)N1CCN(c2ccccc2F)CC1)n1c(=O)c(C(F)(F)F)nc2ccccc21 (centres undefined)	nt	nt	nt	-10%	nt	nt	nt
Oc1c(Br)cc(/C=N/Nc2ccc(Cl)nn2)cc1Br	?	50µM*	?	?	22µM*	-93*	85*
Cc1ccc(C)c(Nc2nc3c(S(=O)(=O)c4ccc(Br)cc4)nnn3c3ccsc23)c1	45µM*	18µM*	?	?	-25%	nt	nt	Pol kappa inh-2=21*
SMILES	Pol iota inh	Pol beta inh	Pol kappa inh-1	ALOX12 inh	Pol eta inh-1	PI5P4K alpha inh	Pol eta inh-2	others
Cc1[nH]n(-c2ncc(-c3ccccc3)s2)c(=O)c1C(c1ccc(Cl)cc1)C(C#N)C#N (centres undefined)	?	32µM*	?	?	28µM*	?	?
Cc1cccc(NC(=S)NC(=O)/C=C/c2ccco2)c1	20µM*	32µM*	79µM*	?	50µM*	-64*	?
Cc1ccc2c(c1)C1(CC(=O)Nc3c1cnn3-c1cccc(Cl)c1)C(=O)N2 (centres undefined)	nt	nt	nt	-10%	nt	nt	nt
CC(=O)Nc1ccc2nc(NC(=O)COc3ccccc3C)sc2c1	73%	-27%	-1%	9%	-17%	8	nt
CC(=O)N1CCC2(CC1)Oc1ccccc1C1CC(c3cccc(OC(F)F)c3)=NN12 (centres undefined)	nt	nt	nt	-24%	nt	nt	nt
COc1ccc(OC)c(NC(=O)COC(=O)CNC(=O)c2ccc(OC)c(OC)c2)c1	19%	12%	-4%	-21%	-1%	-1	nt
O=C1CCCC2=C1C1(CCCCC1)N=C(Nc1nc3ccccc3o1)N2	1%	-23%	-10%	-20%	-17%	nt	nt	GALK inh confirm=17µM*;GALK redox cs=-5%;HEK293 viability=-2%
Cc1ccc(F)c(NC(=O)/C(C#N)=C(\O)c2ccc(C(C)(C)C)cc2)c1	?	89µM*	-7%	?	79µM*	-28	nt	GALK inh confirm=33µM*;GALK redox cs=-20%;HEK293 viability=4%
CC(=O)NNC(=O)CSc1nnc(-c2ccccc2)c(-c2ccccc2)n1	?	0%	?	29%	14µM*	-12	7.6*	Pol kappa inh-2=19*
COC(=O)C1=C(O)/C(=C\c2ccc(CNS(=O)(=O)c3ccc(Cl)cc3)o2)N=C1C	?	25µM*	79µM*	50µM*	?	-21	?
